Compound activity deposited in PubChem BioAssay by The Scripps Research Institute Molecular Screening Center.
The list is not random: actives were taken first. Their share in the collection is about 4.5%.
DAX1 inh-1: inhibitors of DAX1 repression of SF-1 activated StAR promoter; HEK293T StAR-luciferase reporter, SF-1/DAX-1 repression relief; 1.1% of 370,000 active; AID 652010; inhibition, % at 6.8 µM;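 active = inhibition above the mean over all tested compounds plus 3 SD, cut at about 3.6% in these data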;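 also: higher inhibition means more luminescence from relief of DAX-1 repression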
ssDAF-12 act: activators of S. stercoralis DAF-12 nuclear receptor; HEK293 ssDAF-12/GRIP1 lit1-tk-luc reporter, luminescence; % of 3 µM dafachronic acid response; activation, % at 6.8 µM; 1% of 370,000 active; AID 652126;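 active = activation above the mean over all tested compounds plus 3 SD, cut at about 0.9% in these data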
DAX1 inh-2: inhibitors of human orphan nuclear receptor DAX1 (NR0B1); P51843; AID 504766; inhibition, % at 6.75 µM; 0.99% of 340,000 active; HEK293 Gal4-DAX1 luciferase reporter, luminescence;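 active = inhibition above the mean over all tested compounds plus 3 SD, cut at about 4.2% in these data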;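 also: inhibition shows as a rise in luminescence from relieved DAX1 repression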
Target sequence (P51843 207-470 limits assumed): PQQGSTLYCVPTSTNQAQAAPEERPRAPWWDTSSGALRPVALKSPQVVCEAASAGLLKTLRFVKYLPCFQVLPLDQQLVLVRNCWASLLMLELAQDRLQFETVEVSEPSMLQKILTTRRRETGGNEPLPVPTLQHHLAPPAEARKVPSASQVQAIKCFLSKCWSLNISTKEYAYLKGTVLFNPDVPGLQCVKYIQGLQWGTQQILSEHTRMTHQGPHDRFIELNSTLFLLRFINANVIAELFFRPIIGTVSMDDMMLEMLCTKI
hgDAF12 agonist: agonists of H. glycines DAF-12 nuclear receptor | HEK293 GAL4-hgDAF12 UAS-luciferase reporter, agonist luminescence; normalized to butyrate control | activation, % at 6.8 µM | 1.8% of 370,000 active;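 active = activation above a cutoff set at the mean of all screened compounds plus 3 SD, cut at about 10% in these data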
hcDAF12 agonist: activates DAF-12 receptor from parasite H. contortus | 1.4% of 370,000 active | activation, % at 6.8 µM | HEK293 hcDAF-12 lit1-tk-luc reporter, luminescence; 0% DMSO, 100% Δ7-dafachronic acid;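 active = activation above the mean of all tested compounds plus 3 SD, cut at about 5.5% in these data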
GAA850 FXN act: activators of GAA850 frataxin (FXN) promoter. HEK293 lucGAA850 FXN promoter luciferase reporter, 24 h; percent of 10 µM SAHA response. activation, % at 6 µM. 0.56% of 360,000 active. AID 540364;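 active = activation above the average of all compounds screened plus 3 SD, cutoff fixed separately per campaign, cut at about 7.5% in these data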
A number is an active result.

How did O=C(COc1ccccc1Br)NC1CC1 do in these assays?
DAX1 inh-1: inactive; ssDAF-12 act: inactive; DAX1 inh-2: inactive; hgDAF12 agonist: inactive; hcDAF12 agonist: inactive; GAA850 FXN act: inactive

How did COc1ccc(/C=N\NC(=O)CN2CCN(Cc3ccccc3)CC2)cc1OCc1ccccc1 do in these assays?
DAX1 inh-1: inactive; ssDAF-12 act: inactive; hgDAF12 agonist: inactive; hcDAF12 agonist: inactive

What do the screens show for `CCCC(C)NC(=O)COC(=O)c1cccc(NS(C)(=O)=O)c1` (stereo not drawn)?
DAX1 inh-1: inactive; ssDAF-12 act: inactive; DAX1 inh-2: 4.6; hgDAF12 agonist: inactive; hcDAF12 agonist: inactive; GAA850 FXN act: inactive

What do the screens show for `O=C1CC(=O)N(c2cccc(F)c2)N1`?
DAX1 inh-1: inactive; ssDAF-12 act: inactive; DAX1 inh-2: 6.0; hgDAF12 agonist: inactive; hcDAF12 agonist: inactive; GAA850 FXN act: inactive

How did O=C(O)c1ccc(/C=N/Nc2ccc(C(F)(F)F)cn2)cc1 do in these assays?
DAX1 inh-1: 4.2; ssDAF-12 act: 3.4; DAX1 inh-2: inactive; hgDAF12 agonist: 18.6; hcDAF12 agonist: 6.0; GAA850 FXN act: inactive

How did CC(C)c1ccc(C(O)Cc2nc3ccccc3n2C)cc1 (stereo not drawn) do in these assays?
DAX1 inh-1: inactive; ssDAF-12 act: inactive; DAX1 inh-2: 4.6; hgDAF12 agonist: inactive; hcDAF12 agonist: inactive; GAA850 FXN act: inactive

What do the screens show for `CC(=O)Nc1c(C(=O)O)[nH]c2ccccc12`?
DAX1 inh-1: inactive; ssDAF-12 act: inactive; DAX1 inh-2: inactive; hgDAF12 agonist: inactive; hcDAF12 agonist: 6.1; GAA850 FXN act: inactive

Results for O=C(O)c1ccc(-c2nc(-c3ccc(Cl)cc3)cs2)cc1 ?
DAX1 inh-1: inactive; ssDAF-12 act: inactive; DAX1 inh-2: inactive; hgDAF12 agonist: 13; hcDAF12 agonist: 5.8; GAA850 FXN act: inactive

What do the screens show for `COc1ccc(/C=N/NC(=O)C[n+]2ccccc2)c(OC)c1OC`?
DAX1 inh-1: inactive; ssDAF-12 act: inactive; DAX1 inh-2: inactive; hgDAF12 agonist: inactive; hcDAF12 agonist: inactive; GAA850 FXN act: inactive

What do the screens show for `O=C(c1ccco1)N1CCN(C2CN(C3CCCCC3)S(=O)(=O)C2)CC1` (stereo not drawn)?
DAX1 inh-1: 3.9; ssDAF-12 act: inactive; hgDAF12 agonist: inactive; hcDAF12 agonist: inactive

What do the screens show for `CCOC(=O)c1ccc(NC(=S)Nc2ccccc2)cc1`?
DAX1 inh-1: inactive; ssDAF-12 act: 1.2; DAX1 inh-2: inactive; hgDAF12 agonist: inactive; hcDAF12 agonist: inactive; GAA850 FXN act: inactive

What do the screens show for `CCOc1cccc(C(=O)Nc2ccc3c(c2)OCCO3)c1`?
DAX1 inh-1: inactive; ssDAF-12 act: 0.9; DAX1 inh-2: inactive; hgDAF12 agonist: inactive; hcDAF12 agonist: inactive; GAA850 FXN act: inactive

Results for Cc1[nH]c2ccc(C(=O)NCCN3CCCCCC3)cc2c1C ?
DAX1 inh-1: inactive; ssDAF-12 act: inactive; DAX1 inh-2: inactive; hgDAF12 agonist: inactive; hcDAF12 agonist: inactive; GAA850 FXN act: inactive

How did CC(=O)Oc1ccc(N2C(=O)[C@@H]3[C@H](C2=O)[C@H]2c4ccccc4C=NN2[C@@H]3C(C)=O)cc1 do in these assays?
DAX1 inh-1: inactive; ssDAF-12 act: inactive; DAX1 inh-2: inactive; hgDAF12 agonist: inactive; hcDAF12 agonist: inactive; GAA850 FXN act: inactive

How did Cc1ccc(N(CC(=O)NC2CCCCC2)S(=O)(=O)c2cccs2)cc1 do in these assays?
DAX1 inh-1: inactive; ssDAF-12 act: inactive; DAX1 inh-2: inactive; hgDAF12 agonist: inactive; hcDAF12 agonist: inactive; GAA850 FXN act: inactive

What do the screens show for `COC(=O)C1=C(C)N(C)C(=NCc2ccc(OC)cc2)NC1c1cccc(C(F)(F)F)c1` (stereo not drawn)?
DAX1 inh-1: inactive; ssDAF-12 act: inactive; hgDAF12 agonist: inactive; hcDAF12 agonist: inactive

Results for Cc1ccc(S(C)(=O)=NC(=O)NC(=O)c2c(Cl)cccc2Cl)cc1 (stereo not drawn) ?
DAX1 inh-1: inactive; ssDAF-12 act: inactive; DAX1 inh-2: 4.9; hgDAF12 agonist: inactive; hcDAF12 agonist: inactive; GAA850 FXN act: inactive

How did O=C(NC(=O)c1ccccc1)Nc1ccccc1 do in these assays?
DAX1 inh-1: inactive; ssDAF-12 act: 1.3; DAX1 inh-2: inactive; hgDAF12 agonist: 12; hcDAF12 agonist: 6.2; GAA850 FXN act: inactive

What do the screens show for `COC(=O)[C@]12C[C@H](CC(=O)NCc3ccc(OC)c(OC)c3)C(=O)N(CCC3=CCCCC3)C1=C[C@H](C1CCCC1)O[C@@H]2C`?
DAX1 inh-1: inactive; ssDAF-12 act: inactive; hgDAF12 agonist: inactive; hcDAF12 agonist: inactive

How did COc1ccc(NC(=O)C(c2cc3ccccc3o2)n2c(=O)c(-c3cc4ccccc4[nH]3)nc3ccccc32)cc1 (stereo not drawn) do in these assays?
DAX1 inh-1: inactive; ssDAF-12 act: 1.3; hgDAF12 agonist: inactive; hcDAF12 agonist: 5.8

Results for Cc1cc2cc(CN3C(=O)c4ccccc4C3=O)ccc2n1C ?
DAX1 inh-1: inactive; ssDAF-12 act: inactive; DAX1 inh-2: inactive; hgDAF12 agonist: inactive; hcDAF12 agonist: 6.1; GAA850 FXN act: inactive

How did COc1ccc(OCC2CCNCC2)cc1 do in these assays?
DAX1 inh-1: inactive; ssDAF-12 act: inactive; DAX1 inh-2: 4.5; hgDAF12 agonist: inactive; hcDAF12 agonist: inactive; GAA850 FXN act: inactive

How did COC(=O)[C@]12C[C@H](CC(=O)N3CCOCC3)C(=O)N(CCc3ccc(OC)c(OC)c3)C1=C[C@H](C1CCCC1)O[C@@H]2C do in these assays?
DAX1 inh-1: inactive; ssDAF-12 act: inactive; hgDAF12 agonist: inactive; hcDAF12 agonist: inactive

Results for CC(N=Cc1c(O)c2ccccc2oc1=O)C(=O)O (stereo not drawn) ?
DAX1 inh-1: inactive; ssDAF-12 act: inactive; DAX1 inh-2: inactive; hgDAF12 agonist: 11; hcDAF12 agonist: inactive; GAA850 FXN act: inactive

What do the screens show for `O=Cc1cnc(N2CCCCC2)s1`?
DAX1 inh-1: inactive; ssDAF-12 act: inactive; DAX1 inh-2: 7.1; hgDAF12 agonist: inactive; hcDAF12 agonist: inactive; GAA850 FXN act: inactive

What do the screens show for `Cc1ccc(-c2nc3ccc(C)cn3c2Cc2cccc(Cl)c2)cc1`?
DAX1 inh-1: 3.8; ssDAF-12 act: inactive; hgDAF12 agonist: inactive; hcDAF12 agonist: inactive

Results for O=C(NC1CCCCC1)C(c1ccncc1)N(C(=O)c1csnn1)c1ccccc1F (stereo not drawn) ?
DAX1 inh-1: inactive; ssDAF-12 act: inactive; DAX1 inh-2: inactive; hgDAF12 agonist: inactive; hcDAF12 agonist: inactive; GAA850 FXN act: inactive

What do the screens show for `CCN1CCN(c2ccc(NC(=O)c3cccc(F)c3)cc2Cl)CC1`?
DAX1 inh-1: inactive; ssDAF-12 act: inactive; DAX1 inh-2: inactive; hgDAF12 agonist: 13; hcDAF12 agonist: inactive; GAA850 FXN act: inactive

How did COc1ccc(S[C@]2(C(=O)N3CCOCC3)CC(=O)N(c3ccc(Cl)cc3)[C@@H]2c2ccc(OC)cc2)cc1 do in these assays?
DAX1 inh-1: inactive; ssDAF-12 act: inactive; hgDAF12 agonist: inactive; hcDAF12 agonist: inactive

How did CC[C@@]1(c2cccc(Cl)c2)C(=O)N(C(=O)OC(C)C)N1C(=O)OC(C)C do in these assays?
DAX1 inh-1: inactive; ssDAF-12 act: inactive; hgDAF12 agonist: inactive; hcDAF12 agonist: inactive
